BCR signal inh: qHTS Assay to Find Inhibitors of Chronic Active B-Cell Receptor Signaling; ABC-DLBCL IkBa-CBG/CBR reporter, luminescence ratio, 4 h; actives 0.05% (n = 340,000); Potency, µM (highest dose often 46.1 µM), for inactives: top-dose activity change, negative = inhibition, most hits filed as inhibitors; active = well fitted inhibition curve with a large enough effect in the signal ratio, with a control signal flat, not every such curve was filed as active; inconclusive = small, poorly fitted or top-dose-only effect, or effect the other way, or a change in a side signal; the % refers to the signal ratio;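 note: plate controls were basal doxycycline-induced cells for no effect and cells given 10 µM MG132 for full effect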
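Doxycycline induced both beetle luciferases in TMD8 lymphoma cells; IKK-driven degradation limits the IkappaBalpha-fused green signal, while red luminescence normalises for cell number and nonspecific effects. Compounds tested up to 46 uM, 4 hrs.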
MBNL1-CUG inh: qHTS Assay for Inhibitors of MBNL1-poly(CUG) RNA binding; Muscleblind-like protein 1 (Homo sapiens), Q9NR56; TR-FRET MBNL1-His/biotin-(CUG)12 binding, 665/545 ratio; Potency, µM (top dose mostly 57.5 µM), for the others: top-dose activity change, negative = inhibition, hits mostly inhibitors; actives 0.036% (n = 280,000); AID 2675, 2010; active = well fitted inhibition curve with a large enough effect in the signal ratio, with a control signal flat, not every such curve was filed as active; inconclusive = small, poorly fitted or top-dose-only effect, or effect the other way, or a change in a side signal; inactive = no such curve, though single readings can be large or run the other way; the % refers to the signal ratio; note: % is set by controls: 0 for no effect and ±100 for the full control effect
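Ratiometric TR-FRET (665 over 545 nm, excitation 340 nm) tracks disruption of MBNL1-His/biotin-(CUG)12 complex after 60 min at room temperature, with compounds at 92 nM to 58 uM final.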
B2AR arrestin: qHTS assay of beta-arrestin-biased ligands of beta2-adrenergic receptor; actives 0.02% (n = 330,000); beta-arrestin recruitment to beta2AR, cell-based reporter; Potency, µM (series often up to 46.1 µM), for inactives: at the top dose activation, hits mostly activators; Beta-2 adrenergic receptor (Homo sapiens), P07550;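 note: 0% = DMSO controls and full agonism = EC100 isoproterenol or metaproterenol; nearly all actives have a fitted effect of over 65% in size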
Target sequence (P07550 whole entry, looked up): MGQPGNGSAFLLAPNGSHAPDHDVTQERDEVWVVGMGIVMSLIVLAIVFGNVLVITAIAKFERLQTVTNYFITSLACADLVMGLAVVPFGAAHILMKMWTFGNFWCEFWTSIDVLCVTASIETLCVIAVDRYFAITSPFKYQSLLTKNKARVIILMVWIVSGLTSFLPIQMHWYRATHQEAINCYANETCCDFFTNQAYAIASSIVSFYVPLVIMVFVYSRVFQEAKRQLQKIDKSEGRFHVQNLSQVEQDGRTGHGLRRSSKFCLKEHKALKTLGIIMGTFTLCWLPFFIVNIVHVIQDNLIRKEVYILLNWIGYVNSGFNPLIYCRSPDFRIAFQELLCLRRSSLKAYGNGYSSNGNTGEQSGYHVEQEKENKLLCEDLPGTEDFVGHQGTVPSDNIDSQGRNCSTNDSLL
Tb PFK inh-1: qHTS Assay to Find Inhibitors of T. brucei phosphofructokinase; actives 0.17% (n = 330,000); ATP-dependent 6-phosphofructokinase (Trypanosoma brucei brucei), O15648; Potency, µM (series often up to 57.5 µM), inactives show top-dose activity, negative = inhibition, usual class: inhibitors; AID 485367, 2010; T. brucei PFK, ADP-Glo luminescence;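 note: 0% = uninhibited 1x PFK enzyme wells and -100% = no-enzyme wells; nearly all actives have a fitted effect of over 60% in size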
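PFK 1.25 nM, F6P 0.5 mM, ATP 0.1 mM, 0.1 M TEA pH 8.0, 5 mM MgCl2, 0.01% Tween20, 0.1% BSA; 45 min RT. ADP-Glo readout. qHTS titration up to 57 uM; curves fitted, compounds curve-classed.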
Tb PFK KinaseGlo: Tb PFK orthogonal confirmatory assay using ATP depletion (Kinase-Glo Plus) as an alternative measure of Tb PFK activity: Hit Validation; shares compounds with Tb PFK inh-1; Tb PFK enzyme, ATP depletion, Kinase-Glo Plus luminescence; Potency, µM (doses to about 57.5 µM), inactives show at the top dose inhibition; actives 47% (n = 1,100); calls by dose curve; note: nearly all actives have a fitted effect of over 60% in size
Tb PFK inh-2: Inhibitors of T. brucei phosphofructokinase: Hit Validation. shares compounds with Tb PFK inh-1. purified T. brucei PFK, ADP-Glo luminescence, 45 min. Potency, µM (titrated, usually from 57.5 µM), inactives show at the top dose activity change, negative = inhibition, usual class: inhibitors. actives 41% (n = 1,100);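 note: plate controls were full PFK enzyme control for no effect and no enzyme control for full effect; nearly all actives have a fitted effect of over 60% in size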
* marks the source's active call; other numbers are inactive results; ? = inconclusive; / = not tested or not shown; [ ] = dose if it differs, or a comment. Most compounds without a hit are left out; they make up all but 0.27% or so of the library. Unless noted, calls come from the whole dose curve; as a rule, active = well fitted curve in the direction sought with a large enough effect; inconclusive = small, poorly fitted or top-dose-only effect, or another doubt; inactive = no such curve, though single readings can be large; an effect the other way counts as inactive or inconclusive. Potency is the fitted concentration of half-maximal effect.

SMILES	BCR signal inh	MBNL1-CUG inh	B2AR arrestin	Tb PFK inh-1	Tb PFK KinaseGlo	Tb PFK inh-2
Oc1ccc(/C=N/N=C/c2ccc(O)c(O)c2)cc1O	?	?	-0.8%	2.69µM*	?	?
Fc1cccc(NCc2ccoc2)c1	8.0%	8.5%	-0.3%	?	12µM*	19µM*
O=[N+]([O-])c1ccc(NC(=S)NCc2ccncc2)cc1	?	?	-0.2%	?	/	/
COc1ccccc1/C=C/C(=O)NCC(=O)N/N=C/c1ccccc1[N+](=O)[O-]	?	?	-0.1%	?	-32.2%	?
CC(=O)NC1=NN(C(C)=O)C(C)(c2ccccc2)S1 (stereo not given)	0.4%	?	-1.7%	?	1.2%	-0.9%
CCC(=O)Nc1ccc(N2CCOCC2)c(S(=O)(=O)Nc2ccc(Cl)cc2)c1	3.4%	/	-2.3%	-16.6%	/	/
NS(=O)(=O)c1ccc(NC(=O)CSc2ccccc2)cc1	-10.0%	/	0.4%	15.1µM*	23.9µM*	30.1µM*
Cc1cc(C)cc(NC(=S)NCc2ccc(S(N)(=O)=O)cc2)c1	0.5%	0.2%	0.1%	0.2%	/	/
O=C(Nc1ncc(Cc2cccc(Cl)c2)s1)C1CCCO1 (stereo not given)	?	-15.8%	0.1%	?	16.9µM*	?
Cc1ccc(C(=O)N2CCCCC2)cc1NC1=C(Cl)C(=O)N(Cc2ccccc2)C1=O	?	/	0.1%	-6.7%	/	/
CCNC(=O)C1CC(=O)N(Cc2ccc3c(c2)OCO3)C(=Nc2ccc(F)cc2)S1 (stereo not given)	1.2%	9.4%	-0.4%	-3.1%	/	/
Cc1ccc(NC2c3ncccc3C(=O)N2Cc2cccs2)cc1C (stereo not given)	-0.1%	-2.5%	0.1%	?	19.9%	-19.6%
Cc1occc(=O)c1OC(=O)Nc1ccc(Cl)c(Cl)c1	?	7.6%	-1.5%	30.1µM*	?	?
COc1ccccc1OCc1nn[nH]n1	3.9%	-2.7%	-0.8%	-4.8%	/	/
O=C(COC(=O)c1cc2c(s1)CCC2)Nc1ccc(F)cc1	-13.9%	-10.5%	-0.3%	10.7µM*	?	?
CCOc1ccccc1NC(=O)CN1C=NS(=O)(=O)c2ccccc21	-1.2%	/	/	/	/	/
CC1(C)CC(=O)C(C(C2=C(O)CC(C)(C)CC2=O)c2cccs2)C(=O)C1 (stereo not given)	9.1%	-15.5%	-0.7%	?	28.5%	?
COc1ccc(CNC(=O)c2ccc(CNS(=O)(=O)c3ccc(F)cc3)cc2)cc1	17.9%	/	/	/	/	/
Cc1cc(C)nc(NS(=O)(=O)c2ccc(NC(=O)C3COc4ccccc4O3)cc2)n1 (stereo not given)	-14.7%	-13.3%	0.2%	?	/	/
CC(=O)NCCc1c[nH]c2ccccc12	10.0%	-7.1%	-0.2%	-1.5%	/	/
CCOc1ccc(CC(=O)Nc2ccc(S(=O)(=O)N3CCCC3)cc2)cc1	1.6%	2.6%	0.0%	-2.4%	/	/
COc1ccc(-c2cn(CCc3c[nH]c4ccccc34)nn2)cc1	-0.4%	-8.2%	-3.2%	1.0%	/	/
COc1ccc2[nH]c3c(c2c1)CCN1C(=O)C(CC(=O)NCC24CC5CC(CC(C5)C2)C4)C[C@H](C(=O)N(C(C)C)C(C)C)[C@@]31C (stereo not given in full)	-5.7%	/	-1.2%	-4.4%	/	/
C=C(C)C(=O)Nc1cccc(C2=NOC3(C2)C[C@@H](C(N)=O)N(C(=O)c2cc([N+](=O)[O-])cc([N+](=O)[O-])c2)C3)c1 (stereo not given in full)	0.0%	?	0.4%	?	/	/
C=C(C)c1cc2c(ccc3ccc(=O)oc32)o1	10.0%	/	-1.2%	-8.4%	/	/
SMILES	BCR signal inh	MBNL1-CUG inh	B2AR arrestin	Tb PFK inh-1	Tb PFK KinaseGlo	Tb PFK inh-2
CCNc1nc(NCC)n2c(SCC(=O)Nc3ccccc3)nnc2n1	6.2%	-3.0%	-0.6%	-0.3%	/	/
O=C(c1[nH]ncc1[N+](=O)[O-])N1CCOCC1	3.3%	-3.4%	-0.6%	3.9%	/	/
O=C(O)c1ccc2c(c1)C(=O)/C(=C\c1ccco1)C2=O	?	?	0.1%	?	16.9%	?
CC(C)n1ncc2c(C(=O)Nc3ccc(S(C)(=O)=O)cc3)cc(C3CC3)nc21	0.5%	/	-0.1%	?	/	/
NS(=O)(=O)c1ccc(NC(=O)COc2ccc(Cl)cc2)cc1	-0.1%	-4.8%	0.4%	1.9µM*	1.07µM*	?
Clc1ccc2scc(CN3CCCCC3)c2c1	?	-11.7%	-0.6%	?	?	?
CC(=O)NC1=NN(C(C)=O)C(C)(c2ccc3ccccc3c2)S1 (stereo not given)	-6.4%	/	-0.2%	-1.2%	/	/
Cc1ccc(-c2ccc(/C=N/N=C3/NC(=O)C(CC(=O)O)S3)o2)c([N+](=O)[O-])c1 (stereo not given)	?	?	-0.1%	?	-34.0%	?
O=S(=O)(c1ccc2nc(COc3ccc(Cl)cc3Cl)[nH]c2c1)N1CCOCC1	?	-10.5%	0.4%	?	?	?
Cc1[nH]c2c(Cl)cccc2c1CCN	1.3%	-7.0%	0.1%	19µM*	10.7µM*	10.7µM*
CCNc1nc(NCC)n2c(SCC(=O)Nc3ccc(OC(F)F)cc3)nnc2n1	-7.4%	/	0.0%	7.57µM*	5.36µM*	8.49µM*
Cc1cc(NS(=O)(=O)c2ccc(NC(=O)COc3ccc(Cl)c(C)c3)cc2)no1	2.1%	0.3%	0.1%	12µM*	5.36µM*	13.5µM*
O=C(Cc1ccc(Br)cc1)N/N=C/c1cccnc1	0.4%	13.3%	0.3%	16.9µM*	13.5µM*	?
O=C1CC(=O)N(CCNc2ncc(C(F)(F)F)cc2Cl)C(=O)N1	9.7%	3.2%	0.0%	-6.1%	/	/
O=C1CC(N2CCN(c3ccc(Cl)c(Cl)c3)CC2)C(=O)N1 (stereo not given)	-0.7%	-14.4%	0.1%	6.01µM*	?	?
COc1cc(C(=S)N2CCN(c3ccccc3Cl)CC2)cc(O)c1O	?	-5.3%	9.1%	?	?	?
Cc1cc(NS(=O)(=O)c2ccc(NC(=O)COc3ccccc3C(C)(C)C)cc2)no1	?	-1.0%	0.5%	-11.2%	/	/
O=C(Cc1ccc(Cl)cc1)Nc1ccc(S(=O)(=O)N2CCOCC2)cc1	-14.5%	1.4%	-0.4%	21.3µM*	9.53µM*	26.9µM*
O=[N+]([O-])c1ccc(NC(=S)NCc2ccc(F)cc2)cc1	?	?	-0.4%	?	19µM*	?
CC(=O)c1cc(-c2ccccc2)n(CCC(=O)NCc2ccc(C)cc2)c1C	1.1%	/	/	/	/	/
CCOC(=O)c1cn(Cc2cccc(Cl)c2)nn1	-0.1%	8.4%[11.5 µM]	0.5%	?	26.9µM*	?
